# Assay results: PubChem BioAssay AID1159580 (chemical genetic matrix, 2015)
# The campaign covered roughly 5,500 compounds. About 2,000 (36%) were called active. Inconclusive results (about 18%) are left out. The list shows a part of the results. Unmarked numbers belong to inactive results. Cut-off read from the data, not from the text of the source: active = normalized growth mostly below about 0.91 (no sharp cut-off); inconclusive = no clear call, values can overlap the other calls; inactive = mostly above about 0.92.
# Assay: chemical genetic growth profiling, strain panel (AID 1159580);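 note: tested at 20 µM; growth read once vehicle control cultures reached saturation at 30 °C; 1 = growth at the plate median or of vehicle wells; lower values mean less growth of the strain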
# Details: S. cerevisiae deletion strains, growth OD
# [1] = locus YHR030C, strain SLT2, active compounds read low
# [2] = locus YJL187C, strain SWE1, active compounds read low
smiles,measurement,setting,value
CN(C)c1ccc(-c2n[nH]c(=O)c3ccccc23)cc1[N+](=O)[O-],normalized growth,"locus YAL013W, strain DEP1, active compounds read low",0.966
same,normalized growth,"locus YBR229C, strain ROT2, active compounds read low",0.986
same,normalized growth,"locus YCL061C, strain MRC1, active compounds read low",0.98
same,normalized growth,"locus YDL101C, strain DUN1, active compounds read low",1
same,normalized growth,"locus YDR150W, strain NUM1, active compounds read low",0.981
same,normalized growth,"locus YEL061C, strain CIN8, active compounds read low",0.907 (active)
same,normalized growth,"locus YGR078C, strain PAC10, active compounds read low",1
same,normalized growth,[1],0.875
same,normalized growth,"locus YHR087W, strain rtc3, active compounds read low",0.982
same,normalized growth,[2],0.978
same,normalized growth,"locus YJR043C, strain POL32, active compounds read low",0.963
same,normalized growth,"locus YJR075W, strain HOC1, active compounds read low",0.99
same,normalized growth,"locus YKL190W, strain CNB1, active compounds read low",1.01
same,normalized growth,"locus YLR039C, strain RIC1, active compounds read low",1.09
same,normalized growth,"locus YLR058C, strain SHM2 (second series), active compounds read low",0.994
same,normalized growth,"locus YLR085C, strain ARP6, active compounds read low",0.882
same,normalized growth,"locus YLR262C, strain YPT6, active compounds read low",1.08
same,normalized growth,"locus YML094W, strain GIM5, active compounds read low",0.891
same,normalized growth,"locus YMR219W, strain ESC1, active compounds read low",0.999
same,normalized growth,"locus YMR263W, strain SAP30, active compounds read low",0.961
same,normalized growth,"locus YNL153C, strain GIM3, active compounds read low",0.979
same,normalized growth,"locus YNL298W, strain CLA4 (second series), active compounds read low",0.891
same,normalized growth,"locus YNL322C, strain KRE1, active compounds read low",1.03
same,normalized growth,"locus YNR030W, strain Alg12, active compounds read low",0.955
same,normalized growth,"locus YPL055C, strain LGE1, active compounds read low",0.886
same,normalized growth,"locus YPL241C, strain CIN2, active compounds read low",0.96
same,normalized growth,"locus YPR135W, strain CTF4, active compounds read low",0.97
NC(=O)CS(=O)C(c1ccccc1)c1ccccc1 (stereo unspecified),normalized growth,"locus YAL021C, strain ccr4, active compounds read low",1.01
same,normalized growth,"locus YAL026C, strain drs2, active compounds read low",1.04
same,normalized growth,"locus YAL030W, strain snc1, active compounds read low",1.02
same,normalized growth,"locus YBL061C, strain skt5, active compounds read low",1.02
same,normalized growth,"locus YBR009C, strain hhf1, active compounds read low",0.976
same,normalized growth,"locus YBR023C, strain chs3, active compounds read low",1.03
same,normalized growth,"locus YBR171W, strain sec66, active compounds read low",1.02
same,normalized growth,"locus YBR231C, strain swc5, active compounds read low",1
same,normalized growth,"locus YBR279W, strain paf1, active compounds read low",1.02
same,normalized growth,"locus YCL011C, strain gbp2, active compounds read low",1.02
same,normalized growth,"locus YCL016C, strain dcc1, active compounds read low",1.04
same,normalized growth,"locus YCL069W, strain vba3, active compounds read low",0.998
same,normalized growth,"locus YCR088W, strain abp1, active compounds read low",1.01
same,normalized growth,"locus YDL005C, strain med2, active compounds read low",1.03
same,normalized growth,"locus YDL040C, strain nat1, active compounds read low",0.998
same,normalized growth,"locus YDR001C, strain nth1, active compounds read low",1
same,normalized growth,"locus YDR069C, strain doa4, active compounds read low",1.02
same,normalized growth,"locus YDR137W, strain rgp1, active compounds read low",1.05
same,normalized growth,"locus YDR159W, strain sac3, active compounds read low",0.939
same,normalized growth,"locus YDR195W, strain ref2",0.981
same,normalized growth,"locus YDR297W, strain sur2, active compounds read low",0.994
same,normalized growth,"locus YDR334W, strain swr1, active compounds read low",1
same,normalized growth,"locus YDR335W, strain msn5, active compounds read low",1.02
same,normalized growth,"locus YDR392W, strain spt3, active compounds read low",0.968
same,normalized growth,"locus YEL003W, strain gim4, active compounds read low",0.99
same,normalized growth,"locus YEL037C, strain rad23, active compounds read low",1.01
same,normalized growth,"locus YEL061C, strain CIN8 (second series), active compounds read low",1.01
same,normalized growth,"locus YER015W, strain faa2, active compounds read low",1.01
same,normalized growth,"locus YER016W, strain bim1, active compounds read low",1.02
same,normalized growth,"locus YER111C, strain swi4, active compounds read low",1.01
same,normalized growth,"locus YER155C, strain BEM2 (second series), active compounds read low",1.02
same,normalized growth,"locus YFR010W, strain ubp6, active compounds read low",0.987
same,normalized growth,"locus YGL167C, strain pmr1, active compounds read low",1
same,normalized growth,"locus YGL173C, strain kem1, active compounds read low",1
same,normalized growth,"locus YGL227W, strain vid30, active compounds read low",1.01
same,normalized growth,"locus YGL240W, strain doc1, active compounds read low",1.01
same,normalized growth,"locus YGL253W, strain hxk2, active compounds read low",1.03
same,normalized growth,"locus YHR013C, strain ard1, active compounds read low",1.05
same,normalized growth,"locus YHR027C, strain rpn1, active compounds read low",1.01
same,normalized growth,[1],1.04
same,normalized growth,"locus YHR079C, strain IRE1, active compounds read low",1.04
same,normalized growth,"locus YHR142W, strain chs7, active compounds read low",1.01
same,normalized growth,"locus YJL092W, strain hpr5, active compounds read low",1
same,normalized growth,"locus YJL095W, strain BCK1 (second series), active compounds read low",1.02
same,normalized growth,"locus YJL095W, strain BCK1, active compounds read low",0.996
same,normalized growth,"locus YJL115W, strain asf1, active compounds read low",1.01
same,normalized growth,"locus YJL129C, strain trk1, active compounds read low",1.04
same,normalized growth,"locus YJL154C, strain vps35, active compounds read low",1.01
same,normalized growth,"locus YJL164C, strain tpk1, active compounds read low",0.988
same,normalized growth,"locus YJL166W, strain qcr8, active compounds read low",0.982
same,normalized growth,[2],1.01
same,normalized growth,"locus YJR066W, strain TOR1, active compounds read low",0.977
same,normalized growth,"locus YKL160W, strain elf1, active compounds read low",1.05
same,normalized growth,"locus YKR026C, strain gcn3, active compounds read low",1.01
same,normalized growth,"locus YKR091W, strain srl3, active compounds read low",1.01
same,normalized growth,"locus YLL001W, strain dnm1, active compounds read low",0.972
same,normalized growth,"locus YLL026W, active compounds read low",1
same,normalized growth,"locus YLL041C, strain sdh2, active compounds read low",1
same,normalized growth,"locus YLR027C, strain aat2, active compounds read low",0.985
same,normalized growth,"locus YLR113W, strain HOG1, active compounds read low",0.961
same,normalized growth,"locus YLR221C, strain rsa3, active compounds read low",0.977
same,normalized growth,"locus YLR258W, strain gsy2, active compounds read low",1.03
same,normalized growth,"locus YLR262C, strain YPT6 (second series), active compounds read low",1.01
same,normalized growth,"locus YLR320W, strain mms22, active compounds read low",0.958
same,normalized growth,"locus YLR342W, strain FKS1, active compounds read low",1.02
same,normalized growth,"locus YLR357W, strain rsc2, active compounds read low",0.997
same,normalized growth,"locus YLR370C, strain arc18, active compounds read low",1.02
same,normalized growth,"locus YLR384C, strain iki3, active compounds read low",1.02
same,normalized growth,"locus YML120C, strain ndi1, active compounds read low",0.981
same,normalized growth,"locus YMR058W, strain fet3, active compounds read low",1.02
same,normalized growth,"locus YMR125W, strain sto1, active compounds read low",1.04
same,normalized growth,"locus YMR129W, active compounds read low",1.01
same,normalized growth,"locus YMR205C, strain PFK2, active compounds read low",1.01
same,normalized growth,"locus YMR231W, strain pep5, active compounds read low",0.999
same,normalized growth,"locus YNL071W, strain lat1, active compounds read low",1.02
same,normalized growth,"locus YNL183C, strain NPR1, active compounds read low",0.958
same,normalized growth,"locus YNL209W, strain ssb2, active compounds read low",1.01
same,normalized growth,"locus YNL248C, strain rpa49, active compounds read low",1.04
same,normalized growth,"locus YNL322C, strain KRE1 (second series), active compounds read low",1.02
same,normalized growth,"locus YNR049C, strain mso1, active compounds read low",1.03
same,normalized growth,"locus YOR001W, strain rrp6, active compounds read low",0.928
same,normalized growth,"locus YOR070C, strain gyp1, active compounds read low",1.01
same,normalized growth,"locus YOR080W, strain dia2, active compounds read low",1.01
same,normalized growth,"locus YOR083W, strain WHI5, active compounds read low",0.976
same,normalized growth,"locus YOR106W, strain vam3, active compounds read low",1.02
same,normalized growth,"locus YOR231W, strain MKK1, active compounds read low",1.02
same,normalized growth,"locus YOR265W, strain rbl2, active compounds read low",1.01
same,normalized growth,"locus YOR270C, strain vph1, active compounds read low",1.05
same,normalized growth,"locus YOR290C, strain snf2, active compounds read low",1.06
same,normalized growth,"locus YPL051W, strain arl3, active compounds read low",1.06
same,normalized growth,"locus YPL078C, strain atp4, active compounds read low",1.05
same,normalized growth,"locus YPL106C, strain sse1, active compounds read low",1.04
same,normalized growth,"locus YPL240C, strain hsp82, active compounds read low",1
same,normalized growth,"locus YPL256C, strain CLN2, active compounds read low",1.06
